± gives the standard deviation of the averaged measurements.
Key:
Settings in all cases: concentration: 10 µM; 24 h
[1] = test system: HCC1569; assay: cell number relative to DMSO (% of DMSO); higher = more cells (less growth inhibition / toxicity)
How it was run: (§1)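 Treatment: HCC1569 and TDF cells, 800 per well in 384-well plates with RPMI and 10% FBS, were given compounds at 10 µM for 24 h at 37 °C, in triplicate. Readout: after 3.7% formaldehyde fixation, cells were stained with a rabbit anti-H1.0 antibody, an AlexaFluor 647 secondary and DAPI. Reported values are H1.0 nuclear intensity or cell number as percent of the plate control, taken as the median of replicates, with positional smoothing for HCC1569.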

[2] = test system: TDF; assay: as above
How it was run: as §1

[3] = test system: TDF; assay: H1.0 immunofluorescence intensity relative to DMSO (% of DMSO); higher = stronger H1.0 induction, active = 120 or more
How it was run: as §1

[4] = test system: HCC1569; assay: H1.0 immunofluorescence intensity relative to DMSO (% of DMSO); higher = stronger H1.0 induction, active = 140 or more
How it was run: as §1
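Wherever H1.0 immunofluorescence intensity relative to DMSO is given: TDF is a line of transformed human dermal fibroblasts of mesenchymal origin.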
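Wherever cell number relative to DMSO is given: TDF denotes transformed human dermal fibroblasts of mesenchymal origin.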

Row | SMILES | cell number [1] | cell number [2] | H1.0 immunofluorescence intensity [3] | H1.0 immunofluorescence intensity [4]
1 | CCCCCCCCCCCCCCCC(=O)OCC(COP(=O)(O)O)OC(=O)CCCCCCCCCCCCCCC (configuration not stated) [Dipalmitoylphosphatidic acid] | 94.8 | 107 | 89.8 (inactive) | 107 (inactive)
2 | COc1ccc(-c2ccc(N)[n+](CCCC(=O)O)n2)cc1.[Br-] | 105 | 97.9 | 96.2 (inactive) | 103 (inactive)
3 | Cc1ccc(S(=O)(=O)NC(Cc2ccccc2)C(=O)CCl)cc1 [N-p-Tosyl-L-phenylalanine chloromethyl ketone] | 85.5 | 84.6 | 102 (inactive) | 113 (inactive)
4 | CC#CC1(O)CCC2C3CCC4=CC(=O)CCC4=C3C(c3ccc(N(C)C)cc3)CC21C (configuration not stated) [Mifepristone] | 101 ± 8.2 | 111 ± 13 | 96.8 (inactive) | 102 (inactive)
5 | NC(=O)CC[C@H](N)C(=O)O [L-Glutamine] | 100 | 112 | 91.4 (inactive) | 105 (inactive)
6 | CC(N)=NCc1cccc(CN)c1.Cl.Cl [1400W dihydrochloride] | 101 | 119 | 90.6 (inactive) | 109 (inactive)
7 | CC(F)(F)CN1CCOc2c(nn(-c3ccccc3Cl)c2-c2ccc(Cl)cc2)C1=O | 104 | 101 | 93.5 (inactive) | 88.3 (inactive)
8 | CCCCCCCCCCCCCCCCOCC(CO)OC(C)=O (configuration not stated) [1-Hexadecyl-2-O-acetyl-glycerol] | 106 | 99.8 | 98.3 (inactive) | 86.3 (inactive)
9 | CCN(CC)C(C)C(=O)N1c2ccccc2Sc2ccccc21.Cl (stereo not drawn) [10-(alpha-Diethylaminopropionyl)-phenothiazine hydrochloride] | 93.7 | 99 | 98.5 (inactive) | 85.9 (inactive)
10 | C=C1OC(CO)(n2cnc3c(N)ncnc32)C(O)C1O (configuration not stated) [Decoyinine] | 107 | 105 | 91.6 (inactive) | 88.3 (inactive)
11 | CCCC(CCC)C(=O)O [Valproic acid] | 100 | 111 | 97 (inactive) | 105 (inactive)
12 | NC1CONC1=O [D-Cycloserine] | 98.8 | 96.8 | 97.5 (inactive) | 92.1 (inactive)
13 | CC(C=CC1=C(C)CCCC1(C)C)=CC=CC(C)=CC(=O)Nc1ccc(O)cc1 [4-Hydroxyphenylretinamide] | 89.9 | 112 | 95.7 (inactive) | 120 (inactive)
14 | COCCOC(=O)C1=C(C)NC(C)=C(C(=O)OCC=Cc2ccccc2)C1c1cccc([N+](=O)[O-])c1 (configuration not stated) [Cilnidipine] | 104 | 108 | 90.2 (inactive) | 111 (inactive)
15 | CC(C)(C)C(=O)OCOC(=O)[C@@H]1N2C(=O)[C@@H](/N=C/N3CCCCCC3)[C@H]2SC1(C)C | 84.7 | 93.4 | 89 (inactive) | 115 (inactive)
16 | O=c1sn(-c2cccc3ccccc23)c(=O)n1Cc1ccccc1 [4-benzyl-2-(1-naphthyl)-1,2,4-thiadiazolidine-3,5-dione] | 94.9 | 90.9 | 101 (inactive) | 98.8 (inactive)
17 | O=C(O)COc1ccc(C(=O)c2cccs2)c(Cl)c1Cl [[2,3-dichloro-4-(2-thienylcarbonyl)phenoxy]acetic acid] | 106 | 99.8 | 95.1 (inactive) | 109 (inactive)
18 | O=c1[nH]c2cc([N+](=O)[O-])c([N+](=O)[O-])cc2[nH]c1=O | 105 | 111 | 91.9 (inactive) | 91.4 (inactive)
19 | O=C(COc1ccc(Cl)cc1)NC1CCC(NC(=O)COc2ccc(Cl)cc2)CC1 (configuration not stated) | 104 | 100 | 90.5 (inactive) | 92.9 (inactive)
20 | COc1cc(CNC(=O)CCCCC=CC(C)C)ccc1O [Capsaicin] | 99 ± 1.3 | 99.2 ± 2.3 | 93.8 (inactive) | 95.8 (inactive)
21 | Cc1nc2ccc(Oc3ccc(F)cc3)cc2c(=O)n1C[C@H]1CCCN(C(C)C)C1.Cl | 94.1 | 105 | 117 (inactive) | 102 (inactive)
22 | C[C@H](N[C@@H](CCc1ccccc1)C(=O)O)C(=O)N1CCC[C@H]1C(=O)O.O.O | 102 | 94.9 | 101 (inactive) | 109 (inactive)
23 | CC(C)(C)C1(O)CCN2CC3c4ccccc4CCc4cccc(c43)C2C1.Cl (single isomer, unassigned; (+)) [(+)-Butaclamol hydrochloride] | 54 | 49.9 | 126 (active) | 251 (active)

Source: the supplement of paper PMC7156485
